Bioassay records (PubChem BioAssay)
ssDAF12 agonist: S. stercoralis DAF-12 nuclear receptor activators, primary screen, cell-based, luminescence, HEK293, GRIP1 co-expression, lit1-tk-luc; 370,000 tested, 1% active; Nuclear hormone receptor DAF-12 (Strongyloides stercoralis); activation, % at 6.8 µM; AID 652126, 2013; HEK293 ssDAF-12/GRIP1 lit1-tk-luc reporter; % of 3 µM dafachronic acid response;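 active = activation above the mean over all tested compounds plus 3 SD, cut at about 0.9% in these data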;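 note: 0% = DMSO-only wells and 100% = 3 µM delta7-dafachronic acid wells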
SMARCA2 act: SMARCA2 (BRM) function activators, primary screen, cell-based, luminescence, high throughput | MG213 cells, MMTV-luciferase reporter, dexamethasone, overnight | activation, % at 9.1 µM | 370,000 tested, 1% active; in the data active = activation above about 7.8%;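 note: 0% = vehicle wells and 100% = reference activator wells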
hcDAF-12 act: H. contortus DAF-12 nuclear receptor activators, primary screen, cell-based, luminescence, HEK293, lit1-tk-luc reporter; 370,000 tested, 1.4% active; HEK293 hcDAF-12 lit1-tk-luc reporter; 0% DMSO, 100% Δ7-dafachronic acid; activation, % at 6.8 µM;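 active = activation above the mean of all tested compounds plus 3 SD, cut at about 5.5% in these data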;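 note: 100% = response to 3 µM Δ7-dafachronic acid high control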
DAX1 inh-1: DAX1 (NR0B1) inhibitors, primary screen, cell-based, HEK293, Gal4-DAX1, luciferase luminescence; Nuclear receptor subfamily 0 group B member 1 (Homo sapiens), P51843; HEK293 Gal4-DAX1 luciferase reporter; inhibition, % at 6.75 µM; 340,000 tested, 0.99% active; AID 504766, 2011;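 active = inhibition above the mean over all tested compounds plus 3 SD, cut at about 4.2% in these data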;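 note: 0% = DAX1-transfected cells with DMSO and 100% = empty-vector control cells with DMSO; inhibition shows as a rise in luminescence from relieved DAX1 repression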
Target sequence (P51843 207-470 limits assumed): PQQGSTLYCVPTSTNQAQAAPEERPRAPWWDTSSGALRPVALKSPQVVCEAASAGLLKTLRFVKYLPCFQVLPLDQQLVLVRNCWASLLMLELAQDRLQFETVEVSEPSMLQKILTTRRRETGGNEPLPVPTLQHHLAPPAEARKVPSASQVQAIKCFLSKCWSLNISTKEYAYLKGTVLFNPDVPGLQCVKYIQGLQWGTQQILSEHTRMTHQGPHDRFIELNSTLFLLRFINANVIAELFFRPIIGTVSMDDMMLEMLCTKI
DAX1 inh-2: DAX1 (NR0B1) inhibitors on StAR promoter, primary screen, cell-based, luminescence, SF-1 (NR5A1), full-length DAX-1. HEK293T StAR-luciferase reporter, SF-1/DAX-1 repression relief. inhibition, % at 6.8 µM. 370,000 tested, 1.1% active. AID 652010, 2013;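 active = inhibition above the mean over all tested compounds plus 3 SD, cut at about 3.6% in these data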;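 note: 0% = DAX-1 cells with DMSO and 100% = cells lacking DAX-1 with DMSO; higher inhibition means more luminescence from relief of DAX-1 repression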
hgDAF12 agonist: H. glycines DAF-12 receptor agonists, primary screen, cell-based, luminescence, HEK293, GAL4 fusion, UAS-luciferase | Nuclear hormone receptor DAF-12 (Heterodera glycines), GAL4 fusion | HEK293 GAL4-hgDAF12 UAS-luciferase reporter, agonist luminescence; normalized to butyrate control | activation, % at 6.8 µM | 370,000 tested, 1.8% active;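 active = activation above a cutoff set at the mean of all screened compounds plus 3 SD, cut at about 10% in these data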;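 note: 0% = DMSO wells and 100% = sodium butyrate wells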
An asterisk follows results filed as active; . = no result shown. Sampled rows, rich in hits. Any-hit rate of the full collection: about 4.8%.

SMILES	ssDAF12 agonist	SMARCA2 act	hcDAF-12 act	DAX1 inh-1	DAX1 inh-2	hgDAF12 agonist
C[C@@H]1ON(C)[C@H]2C[C@H]3c4[nH]c5ccccc5c4CCN3C(=O)[C@@H]12	1.0*	0.8	3.2	-0.8	1.0	1.4
CC(C)C[C@H]1CN(CCCC[C@@H]2CNC(=O)C(=O)N2CC2CCCCC2)C(=O)C(=O)N1Cc1ccccc1	-1.3	-3.8	-2.2	.	0.5	10.7*
O=C(CCC(=O)NC1CC1)Nc1nnc(C2CCCCC2)s1	-1.2	2.2	-1.8	-0.4	-0.6	0.3
CC(C)n1nnnc1C1c2ccccc2C(=O)N1Cc1cccc(F)c1 (stereo not drawn)	-1.0	-4.6	1.7	.	3.8*	-1.0
COc1cc(N2CCCC2)c(OC)cc1/C=C(/C#N)c1ccc(F)cc1	-1.1	2.1	-1.7	-0.5	-0.1	-1.1
O=C(NC1CCCCN(Cc2ccc(OC(F)(F)F)cc2)C1=O)c1cccc(F)c1 (stereo not drawn)	-1.5	-1.8	-0.2	.	0.2	0.5
C#CC(CC)(CC)NC(=O)c1cc(S(=O)(=O)N2CCCCC2)ccc1N1CCOCC1	-0.5	0.8	1.0	-3.8	-1.3	0.6
O=C(Cc1ccccc1)NCc1ccc2c(c1)OCO2	-0.7	5.0	0.8	0.4	0.5	6.2
COc1cc(C(=O)NCCNC(=O)c2ccco2)cc(OC)c1OC	-0.3	2.6	-1.3	1.0	-1.6	4.2
CCC(=O)N1CCN(c2ccc(NC(=O)c3ccco3)cc2)CC1	-0.7	2.2	1.3	0.3	-0.2	4.1
Cc1ccccc1CC1(CO)CCCN(C(=O)c2ccc3ncccc3c2)C1 (stereo not drawn)	-1.2	-0.3	-1.7	0.0	0.5	6.0
O=C(Cc1c(Cl)cccc1Cl)N1CCN(S(=O)(=O)c2cccs2)CC1	-0.8	-0.8	0.8	0.3	1.1	-0.1
COc1ccc(S[C@]2(C(=O)N(C)C)CC(=O)N(C(=O)/C=C/c3ccccc3)[C@@H]2c2ccc(OC)cc2)cc1	-1.3	-2.9	-1.9	.	-2.8	-1.1
CCOC(=O)c1cnc(-c2ccccc2)nc1N1CCOCC1	-1.5	0.3	0.1	-0.1	-0.6	0.5
Cc1ccc(/C=N/n2c(C)nc3ccccc3c2=O)o1	-1.3	3.5	0.9	4.5*	0.1	1.7
N#Cc1ccc(Cl)cc1NC(=O)CN1C(=O)C(=O)N(CCC2=CCCCC2)C1=O	1.2*	0.3	4.3	-0.3	-0.2	2.0
Cc1c(-n2c(=O)n(Cc3ccccc3)c(=O)c3[nH]cnc32)cccc1S(C)=O (stereo not drawn)	-1.1	-1.1	-1.1	0.6	-0.6	0.1
Oc1ccc(Cl)cc1-c1cc(-c2ccccc2)n[nH]1	0.7	0.0	5.7*	1.2	0.5	10.9*
CNc1cncc(-c2ccc(OC)c(OC)c2)n1	3.4*	6.4	-0.6	.	0.9	10.9*
COc1ccccc1NCC(=O)NNC(C)C(=O)Nc1cccc(Cl)c1 (stereo not drawn)	-1.2	-4.0	0.1	-2.4	-1.6	0.6
Fc1ccc(F)c(NC2=NCCCCC2)c1	-0.7	-1.8	-1.6	-0.1	0.2	1.3
CCOC(=O)[C@@]12CCC3=C1N(CCC3)C(=O)[C@H](CC(=O)NCCCOC)C2	-0.7	-0.7	-0.3	.	-1.0	-2.7
COc1cc(NS(=O)(=O)c2ccc3c(c2)C(C)(C)C(=O)N3C)cc(OC)c1	-1.1	6.6	-1.0	5.0*	0.0	-2.6
CCn1c(SCC(=O)Nc2ccc(C)cc2)nc(O)cc1=O	-1.3	-6.0	1.4	4.5*	-0.4	-0.6
COc1cccc(/C=N/NC(=S)Nc2cccc(C(=O)O)c2)c1	1.6*	4.4	2.7	-2.0	2.3	9.8
SMILES	ssDAF12 agonist	SMARCA2 act	hcDAF-12 act	DAX1 inh-1	DAX1 inh-2	hgDAF12 agonist
Cc1oc2c(C)c(O)ccc2c(=O)c1-c1nncn1-c1ccccc1	-1.1	0.6	2.0	7.1*	-0.2	4.7
Cc1occc1C(=O)NNC(=S)Nc1ccccc1C(F)(F)F	-0.4	2.3	4.6	3.9	2.2	13.2*
Cc1c2ccncc2cc2c1[nH]c1ccccc12	-1.1	3.0	3.7	-2.4	-2.6	10.9*
COc1ccc(OC(=O)c2cnn(-c3ccccc3)c2C)cc1	0.5	6.6	2.6	1.9	2.5	12.8*
C[C@H](CO)N1C[C@H](C)[C@@H](CN(C)S(=O)(=O)c2ccc(F)cc2)Oc2ccc(NC(=O)c3ccncc3)cc2C1=O	-1.4	-1.1	-1.4	0.4	-0.2	-1.6
COc1ccc2nc(NC(=O)CSc3nnc(C)n3N)sc2c1	0.4	0.2	3.7	0.5	3.8*	9.7
CC(C)(C)C1CCC(=NNC(=O)c2ccccc2-n2cccc2)CC1 (stereo not drawn)	-0.5	11.1*	6.0*	-0.7	-0.4	0.3
COc1ccc(S(=O)(=O)Nc2cc(Cl)ccc2OC)cc1	2.7*	0.0	-0.5	-1.2	-2.1	3.5
COc1cccc(/C=C2\Oc3ccc(O)cc3C2=O)c1O	1.8*	5.1	6.0*	0.6	4.0*	6.8
C[C@H](O)[C@@H]1CN2CCc3c([nH]c4ccc(-c5ccc6c(c5)OCO6)cc34)[C@@H]2C[C@@H]1N(C)C(=O)Nc1cc(Cl)cc(Cl)c1	-1.1	-6.1	0.0	0.9	-3.8	2.4
CCCCCC(=O)NC1CCCCN(Cc2ccc(C)cc2)C1=O (stereo not drawn)	-0.8	-0.5	-1.7	.	-1.1	1.4
O=C(NNC(=O)c1cccc(-n2cccc2)c1)c1ccccc1	-1.4	-0.8	-0.3	1.1	3.0	2.9
O=C1Cn2c(nc3ccccc32)-c2ccccc2N1	-1.3	-2.7	0.2	-1.2	-0.1	-1.4
CCN(C[C@H]1N[C@@](C)(C(=O)OC)[C@H]2C(=O)N(C)C(=O)[C@@H]12)C(=O)Nc1ccc(C(F)(F)F)cc1	-1.1	-3.5	-0.8	-1.6	-1.5	-0.4
Cc1ccc(C(=O)Nc2cnc3ccccn3c2=O)cc1	-0.6	6.7	2.2	1.2	4.0*	8.5
O=C(NCCN1CCCCC1)Nc1ccc([N+](=O)[O-])cc1	-1.2	-1.4	-0.2	8.7*	-0.5	-0.2
COc1cccc(CC(=O)Nc2ccc3c(c2)c(=O)n(C)n3-c2ccc(C(C)(C)C)cc2)c1	4.1*	0.8	-0.9	.	-0.2	0.1
CCC(CO)Oc1cc(NCc2ccccc2Cl)c2ncn(C(C)C)c2c1 (stereo not drawn)	-1.5	1.9	-2.7	-0.4	-0.6	-4.0
CC(C)=CC(=O)NCCc1ccccc1	-0.8	5.1	2.1	2.5	2.3	11.3*
COc1ccccc1OCC(=O)Nc1ccccn1	-0.2	7.0	5.2	1.7	3.4	13.1*
CC(=O)Nc1ccc(NC(=O)CCn2nnc3ccccc32)cc1	1.3*	-0.5	3.8	-0.8	0.5	0.9
Cn1nc(-c2ccc(Cl)cc2)c2cc(C(=O)N3CCN(c4ccccc4)CC3)sc21	0.1	-0.7	5.7*	-0.3	-0.3	2.0
